Data published in ChEMBL document CHEMBL1961873, “Compounds: GSK PKIS; Assays: Nanosyn kinase panel” (2012).

Columns and labels:
[1] = molecular target: Mitogen-activated protein kinase 3 (Homo sapiens) (UniProt P27361); conditions: at 1 µM;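 further: values are mean percent inhibition of MAPK3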
[2] = molecular target: SRSF protein kinase 3 (Homo sapiens) (UniProt Q9UPE1); conditions: at 0.1 µM
[3] = molecular target: SRSF protein kinase 3 (Homo sapiens) (UniProt Q9UPE1); conditions: at 1 µM
[4] = molecular target: Mitogen-activated protein kinase 14 (Homo sapiens) (UniProt Q16539); conditions: at 0.1 µM
[5] = molecular target: Mitogen-activated protein kinase 14 (Homo sapiens) (UniProt Q16539); conditions: at 1 µM
[6] = molecular target: Mitogen-activated protein kinase 11 (Homo sapiens) (UniProt Q15759); conditions: at 0.1 µM
[7] = molecular target: Mitogen-activated protein kinase 11 (Homo sapiens) (UniProt Q15759); conditions: at 1 µM
[8] = molecular target: T1, Mitogen-activated protein kinase 13 (Homo sapiens) (UniProt O15264); conditions: at 0.1 µM
T1 sequence (whole entry): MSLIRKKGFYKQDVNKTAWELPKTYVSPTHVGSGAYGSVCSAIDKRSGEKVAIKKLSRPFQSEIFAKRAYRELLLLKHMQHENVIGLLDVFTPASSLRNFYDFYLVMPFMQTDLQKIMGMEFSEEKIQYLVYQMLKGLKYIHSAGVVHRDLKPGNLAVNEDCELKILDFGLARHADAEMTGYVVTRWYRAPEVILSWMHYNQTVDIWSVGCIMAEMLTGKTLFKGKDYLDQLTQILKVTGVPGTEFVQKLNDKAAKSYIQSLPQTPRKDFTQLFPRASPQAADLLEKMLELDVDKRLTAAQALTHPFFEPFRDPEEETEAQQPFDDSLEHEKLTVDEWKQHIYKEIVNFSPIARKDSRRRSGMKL

[9] = molecular target: T1, Mitogen-activated protein kinase 13 (Homo sapiens); conditions: at 1 µM
[10] = molecular target: T2, Mitogen-activated protein kinase 12 (Homo sapiens) (UniProt P53778); conditions: at 0.1 µM
T2 sequence (whole entry): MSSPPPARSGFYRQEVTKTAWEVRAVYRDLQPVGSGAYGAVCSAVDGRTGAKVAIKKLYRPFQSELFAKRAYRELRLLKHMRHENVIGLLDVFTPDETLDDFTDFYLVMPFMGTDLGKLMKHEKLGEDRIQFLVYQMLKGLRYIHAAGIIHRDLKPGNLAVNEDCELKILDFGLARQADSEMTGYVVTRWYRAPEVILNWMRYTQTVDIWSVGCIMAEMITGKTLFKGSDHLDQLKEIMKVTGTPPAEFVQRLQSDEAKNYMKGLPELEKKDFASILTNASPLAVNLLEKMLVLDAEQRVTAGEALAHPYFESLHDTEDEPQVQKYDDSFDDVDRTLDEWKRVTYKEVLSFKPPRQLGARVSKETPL

[11] = molecular target: T2, Mitogen-activated protein kinase 12 (Homo sapiens); conditions: at 1 µM
[12] = molecular target: SRSF protein kinase 1 (Homo sapiens) (UniProt Q96SB4); conditions: at 0.1 µM
[13] = molecular target: SRSF protein kinase 1 (Homo sapiens) (UniProt Q96SB4); conditions: at 1 µM
[14] = molecular target: Phosphatidylinositol 4,5-bisphosphate 3-kinase catalytic subunit alpha isoform (Homo sapiens) (UniProt P42336); conditions: at 0.1 µM
[15] = molecular target: Phosphatidylinositol 4,5-bisphosphate 3-kinase catalytic subunit alpha isoform (Homo sapiens) (UniProt P42336); conditions: at 1 µM
[16] = molecular target: T3, Phosphatidylinositol 4,5-bisphosphate 3-kinase catalytic subunit delta isoform (Homo sapiens) (UniProt O00329); conditions: at 0.1 µM
T3 sequence (whole entry): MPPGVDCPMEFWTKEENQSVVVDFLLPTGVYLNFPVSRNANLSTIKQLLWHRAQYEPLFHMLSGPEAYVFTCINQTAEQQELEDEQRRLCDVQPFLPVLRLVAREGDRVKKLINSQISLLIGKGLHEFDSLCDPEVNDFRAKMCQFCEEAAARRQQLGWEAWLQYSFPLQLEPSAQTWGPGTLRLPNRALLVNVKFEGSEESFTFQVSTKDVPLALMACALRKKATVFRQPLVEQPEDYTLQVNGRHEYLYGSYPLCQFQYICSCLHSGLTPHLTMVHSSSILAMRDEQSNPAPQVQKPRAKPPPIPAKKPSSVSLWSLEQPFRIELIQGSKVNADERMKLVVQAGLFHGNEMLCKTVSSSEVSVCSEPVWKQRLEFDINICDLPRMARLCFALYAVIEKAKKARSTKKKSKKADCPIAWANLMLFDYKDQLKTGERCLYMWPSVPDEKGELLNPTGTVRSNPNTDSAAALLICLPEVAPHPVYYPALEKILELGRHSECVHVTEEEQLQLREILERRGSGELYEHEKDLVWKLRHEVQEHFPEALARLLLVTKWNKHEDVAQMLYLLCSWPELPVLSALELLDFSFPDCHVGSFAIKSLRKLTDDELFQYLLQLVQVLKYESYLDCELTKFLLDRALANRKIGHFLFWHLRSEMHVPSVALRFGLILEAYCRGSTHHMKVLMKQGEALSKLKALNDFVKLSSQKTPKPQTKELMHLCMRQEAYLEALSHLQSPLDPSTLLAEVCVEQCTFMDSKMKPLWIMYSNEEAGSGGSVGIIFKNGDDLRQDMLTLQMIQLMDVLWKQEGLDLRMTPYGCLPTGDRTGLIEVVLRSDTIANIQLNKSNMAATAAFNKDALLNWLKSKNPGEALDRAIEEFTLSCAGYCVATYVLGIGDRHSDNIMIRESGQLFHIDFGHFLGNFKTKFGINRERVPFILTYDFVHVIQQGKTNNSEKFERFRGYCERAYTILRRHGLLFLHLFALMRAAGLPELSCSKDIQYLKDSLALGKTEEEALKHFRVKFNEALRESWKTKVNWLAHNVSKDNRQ

[17] = molecular target: T3, Phosphatidylinositol 4,5-bisphosphate 3-kinase catalytic subunit delta isoform (Homo sapiens); conditions: at 1 µM
[18] = molecular target: Phosphatidylinositol 4-kinase beta (Homo sapiens) (UniProt Q9UBF8); conditions: at 0.1 µM
[19] = molecular target: Phosphatidylinositol 4-kinase beta (Homo sapiens) (UniProt Q9UBF8); conditions: at 1 µM
[20] = molecular target: Sphingosine kinase 1 (Homo sapiens) (UniProt Q9NYA1); conditions: at 0.1 µM;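 further: mean percent inhibition of SPHK1 activity, measured within the GSK PKIS screening panel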
Chain of Sphingosine kinase 1 (Homo sapiens) (Q9NYA1 whole entry): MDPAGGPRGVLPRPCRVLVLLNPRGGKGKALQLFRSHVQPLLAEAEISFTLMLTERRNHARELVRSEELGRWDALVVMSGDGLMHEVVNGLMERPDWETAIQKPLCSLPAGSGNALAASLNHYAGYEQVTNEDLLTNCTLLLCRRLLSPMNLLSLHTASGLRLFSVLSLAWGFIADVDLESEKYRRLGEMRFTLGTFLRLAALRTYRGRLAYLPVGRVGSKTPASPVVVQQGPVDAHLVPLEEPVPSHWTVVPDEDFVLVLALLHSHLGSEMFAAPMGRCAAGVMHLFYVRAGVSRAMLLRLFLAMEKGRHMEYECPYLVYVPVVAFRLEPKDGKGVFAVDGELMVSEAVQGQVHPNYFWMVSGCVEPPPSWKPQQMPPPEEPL

Chain of Phosphatidylinositol 4,5-bisphosphate 3-kinase catalytic subunit alpha isoform (Homo sapiens) (P42336 whole entry, canonical isoform): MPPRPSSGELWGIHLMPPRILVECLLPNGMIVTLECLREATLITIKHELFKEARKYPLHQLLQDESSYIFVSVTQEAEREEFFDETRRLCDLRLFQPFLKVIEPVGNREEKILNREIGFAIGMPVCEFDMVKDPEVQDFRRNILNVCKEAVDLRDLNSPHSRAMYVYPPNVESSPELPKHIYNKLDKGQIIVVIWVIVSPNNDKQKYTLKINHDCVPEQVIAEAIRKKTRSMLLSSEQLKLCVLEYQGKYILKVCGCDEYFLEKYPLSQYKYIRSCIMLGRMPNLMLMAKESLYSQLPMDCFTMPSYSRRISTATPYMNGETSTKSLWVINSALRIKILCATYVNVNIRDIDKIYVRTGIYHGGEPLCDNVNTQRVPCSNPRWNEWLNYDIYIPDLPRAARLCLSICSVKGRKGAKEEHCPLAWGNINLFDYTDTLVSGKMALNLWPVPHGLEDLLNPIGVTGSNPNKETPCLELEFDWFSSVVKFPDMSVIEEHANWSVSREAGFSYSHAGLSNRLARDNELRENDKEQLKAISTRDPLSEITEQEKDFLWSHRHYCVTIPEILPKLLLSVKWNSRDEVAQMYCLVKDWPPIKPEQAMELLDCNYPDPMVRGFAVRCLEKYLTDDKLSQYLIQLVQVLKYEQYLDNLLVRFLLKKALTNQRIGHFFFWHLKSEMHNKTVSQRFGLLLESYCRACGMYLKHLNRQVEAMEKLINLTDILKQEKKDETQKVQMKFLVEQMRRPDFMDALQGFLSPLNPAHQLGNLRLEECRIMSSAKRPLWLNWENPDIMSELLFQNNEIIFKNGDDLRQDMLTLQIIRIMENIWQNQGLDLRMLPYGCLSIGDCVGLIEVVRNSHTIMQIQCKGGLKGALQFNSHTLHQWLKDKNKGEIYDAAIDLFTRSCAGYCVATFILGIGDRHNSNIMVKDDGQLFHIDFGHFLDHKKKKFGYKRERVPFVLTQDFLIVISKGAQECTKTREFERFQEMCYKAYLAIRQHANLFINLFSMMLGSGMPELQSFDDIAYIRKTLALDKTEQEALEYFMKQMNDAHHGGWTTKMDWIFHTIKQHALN
Chain of Mitogen-activated protein kinase 11 (Homo sapiens) (Q15759 whole entry): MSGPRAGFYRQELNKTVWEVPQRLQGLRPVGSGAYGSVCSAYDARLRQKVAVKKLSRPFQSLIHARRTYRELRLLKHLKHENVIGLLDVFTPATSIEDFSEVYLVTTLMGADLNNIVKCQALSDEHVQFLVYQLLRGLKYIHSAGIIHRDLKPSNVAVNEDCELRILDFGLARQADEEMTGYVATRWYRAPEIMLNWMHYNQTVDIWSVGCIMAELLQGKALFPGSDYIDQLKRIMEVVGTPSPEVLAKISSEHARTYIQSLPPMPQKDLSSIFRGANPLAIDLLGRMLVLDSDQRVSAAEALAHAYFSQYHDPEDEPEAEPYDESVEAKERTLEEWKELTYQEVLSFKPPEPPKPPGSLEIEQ
Chain of SRSF protein kinase 3 (Homo sapiens) (Q9UPE1 whole entry): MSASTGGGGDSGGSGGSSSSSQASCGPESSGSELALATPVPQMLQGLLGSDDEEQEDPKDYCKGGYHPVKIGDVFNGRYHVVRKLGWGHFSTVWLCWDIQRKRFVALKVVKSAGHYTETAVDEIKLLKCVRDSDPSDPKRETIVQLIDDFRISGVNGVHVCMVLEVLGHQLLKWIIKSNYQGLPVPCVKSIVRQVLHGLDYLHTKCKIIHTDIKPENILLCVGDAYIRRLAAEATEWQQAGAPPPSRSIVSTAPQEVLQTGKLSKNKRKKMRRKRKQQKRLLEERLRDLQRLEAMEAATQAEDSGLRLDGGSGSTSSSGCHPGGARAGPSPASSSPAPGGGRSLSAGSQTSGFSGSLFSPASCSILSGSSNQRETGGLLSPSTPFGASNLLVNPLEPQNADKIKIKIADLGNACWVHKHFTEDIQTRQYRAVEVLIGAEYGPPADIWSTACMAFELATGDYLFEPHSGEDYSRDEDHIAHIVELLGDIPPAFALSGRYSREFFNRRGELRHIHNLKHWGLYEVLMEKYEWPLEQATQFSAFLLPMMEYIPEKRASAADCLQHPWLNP
Chain of SRSF protein kinase 1 (Homo sapiens) (Q96SB4 whole entry, canonical isoform): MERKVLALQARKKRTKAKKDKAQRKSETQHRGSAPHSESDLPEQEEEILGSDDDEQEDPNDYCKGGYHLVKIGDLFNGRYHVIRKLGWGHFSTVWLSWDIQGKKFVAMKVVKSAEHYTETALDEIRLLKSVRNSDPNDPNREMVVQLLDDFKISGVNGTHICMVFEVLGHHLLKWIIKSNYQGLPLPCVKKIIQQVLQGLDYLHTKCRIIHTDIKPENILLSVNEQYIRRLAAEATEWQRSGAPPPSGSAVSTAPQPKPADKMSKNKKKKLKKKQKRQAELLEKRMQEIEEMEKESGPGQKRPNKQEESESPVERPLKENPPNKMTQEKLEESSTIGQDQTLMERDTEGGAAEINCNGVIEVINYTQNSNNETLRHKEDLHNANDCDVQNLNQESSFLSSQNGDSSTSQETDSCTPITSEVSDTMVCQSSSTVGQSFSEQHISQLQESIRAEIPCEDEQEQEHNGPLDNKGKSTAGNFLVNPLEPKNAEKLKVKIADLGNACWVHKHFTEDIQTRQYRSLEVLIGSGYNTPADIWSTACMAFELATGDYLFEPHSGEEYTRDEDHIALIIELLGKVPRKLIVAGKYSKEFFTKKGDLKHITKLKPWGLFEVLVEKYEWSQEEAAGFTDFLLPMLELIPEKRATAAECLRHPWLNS
Chain of Phosphatidylinositol 4-kinase beta (Homo sapiens) (Q9UBF8 2-816 limits assumed): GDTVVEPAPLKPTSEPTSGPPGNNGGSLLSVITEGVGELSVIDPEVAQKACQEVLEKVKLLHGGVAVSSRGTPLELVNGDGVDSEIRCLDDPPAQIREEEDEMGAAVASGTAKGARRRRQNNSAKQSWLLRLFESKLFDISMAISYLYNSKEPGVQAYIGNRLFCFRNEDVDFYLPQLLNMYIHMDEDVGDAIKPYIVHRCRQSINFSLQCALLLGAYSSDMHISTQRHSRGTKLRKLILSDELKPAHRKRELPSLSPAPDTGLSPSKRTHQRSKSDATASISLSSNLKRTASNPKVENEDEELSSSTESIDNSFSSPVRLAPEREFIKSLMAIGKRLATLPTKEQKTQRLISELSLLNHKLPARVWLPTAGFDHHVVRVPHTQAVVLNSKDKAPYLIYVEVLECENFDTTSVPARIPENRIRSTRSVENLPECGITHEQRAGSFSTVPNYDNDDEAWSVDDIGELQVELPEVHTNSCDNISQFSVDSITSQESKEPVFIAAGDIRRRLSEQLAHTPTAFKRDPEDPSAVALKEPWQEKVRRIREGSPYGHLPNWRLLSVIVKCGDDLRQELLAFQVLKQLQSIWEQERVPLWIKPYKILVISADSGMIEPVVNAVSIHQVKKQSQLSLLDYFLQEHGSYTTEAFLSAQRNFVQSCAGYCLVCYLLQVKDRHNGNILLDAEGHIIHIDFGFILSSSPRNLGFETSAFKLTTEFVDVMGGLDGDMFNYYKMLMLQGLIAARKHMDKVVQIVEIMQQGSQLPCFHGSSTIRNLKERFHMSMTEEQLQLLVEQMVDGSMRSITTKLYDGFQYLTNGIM
Chain of Mitogen-activated protein kinase 3 (Homo sapiens) (P27361 whole entry): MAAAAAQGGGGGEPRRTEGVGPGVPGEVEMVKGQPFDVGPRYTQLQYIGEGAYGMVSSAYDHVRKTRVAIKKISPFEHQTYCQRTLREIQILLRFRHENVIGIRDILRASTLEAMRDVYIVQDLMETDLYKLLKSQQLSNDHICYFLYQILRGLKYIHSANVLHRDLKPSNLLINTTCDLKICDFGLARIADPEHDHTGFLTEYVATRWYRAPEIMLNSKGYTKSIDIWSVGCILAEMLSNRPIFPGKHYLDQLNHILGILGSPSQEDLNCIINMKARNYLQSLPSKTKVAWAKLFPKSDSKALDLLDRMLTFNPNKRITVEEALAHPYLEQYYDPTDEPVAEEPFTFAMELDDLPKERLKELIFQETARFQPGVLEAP
Chain of Mitogen-activated protein kinase 14 (Homo sapiens) (Q16539 whole entry): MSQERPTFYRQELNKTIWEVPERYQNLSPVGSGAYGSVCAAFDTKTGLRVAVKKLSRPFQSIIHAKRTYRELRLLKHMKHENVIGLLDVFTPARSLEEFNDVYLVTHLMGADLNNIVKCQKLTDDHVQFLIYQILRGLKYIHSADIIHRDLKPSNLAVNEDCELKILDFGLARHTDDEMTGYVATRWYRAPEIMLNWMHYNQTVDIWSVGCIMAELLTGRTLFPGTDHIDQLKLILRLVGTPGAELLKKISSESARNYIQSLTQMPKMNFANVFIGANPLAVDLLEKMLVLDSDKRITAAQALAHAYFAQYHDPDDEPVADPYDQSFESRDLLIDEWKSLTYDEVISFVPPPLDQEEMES

Row | SMILES | inhibition [1] [%] | inhibition [2] [%] | inhibition [3] [%] | inhibition [4] [%] | inhibition [5] [%] | inhibition [6] [%] | inhibition [7] [%] | inhibition [8] [%] | inhibition [9] [%] | inhibition [10] [%] | inhibition [11] [%] | inhibition [12] [%] | inhibition [13] [%] | inhibition [14] [%] | inhibition [15] [%] | inhibition [16] [%] | inhibition [17] [%] | inhibition [18] [%] | inhibition [19] [%] | inhibition [20] [%]
1 | CN(C)C(=O)O[C@@H]1CN[C@@H](C#Cc2cc3ncnc(Nc4ccc(OCc5cccc(F)c5)c(Cl)c4)c3s2)C1 | 1.36 | -1.41 | -1.97 | 5.64 | 2.87 | 3.3 | 6.17 | 1.12 | 1.11 | 0.57 | 1.28 | -1.65 | -5.46 | 0.17 | 29 | 3.66 | 20.8 | -2.99 | -0.33 | 0.88
2 | COc1cccc(-n2nc(C)c3c(N/N=C(\C)c4ccncc4)ncnc32)c1 | -1.26 | -0.29 | -1.75 | 1.46 | 0.91 | 1.51 | 0.17 | -0.04 | -0.68 | -0.13 | 0.35 | -2.19 | -2.27 | -0.84 | -0.14 | -1.39 | 6.02 | -2.42 | -3.63 | 1.12
3 | COc1cc2ncnc(Nc3ccc(C)c(O)c3)c2cc1OC | 7.04 | -1.99 | 0.42 | 5.71 | 22.1 | 6.38 | 17.4 | -2.57 | 6.31 | 2.43 | 4.08 | -1.2 | -0.28 | 4.07 | 7.27 | 1.27 | 4.88 | -1.03 | -0.17 | 4.48
4 | CCS(=O)(=O)c1ccc(OC)c(Nc2nccc(N(C)c3ccc4c(C)n[nH]c4c3)n2)c1 | 4.25 | -3.37 | -0.4 | 5.92 | 8.09 | 3.01 | 3.67 | 4.71 | 2.73 | 2.34 | 3.12 | -3.64 | -4.44 | 4.66 | 3.7 | 2.01 | 2.75 | 0.2 | -1.28 | 4.16
5 | COc1ccc(-c2nn3ncccc3c2-c2ccnc(Nc3cccc(C(F)(F)F)c3)n2)cc1 | 1.1 | -2.11 | -1.47 | 15 | 57.8 | 7.58 | 24.7 | 2.68 | 1.86 | 2.04 | 2.35 | -2.17 | -1.48 | 2.28 | 2.8 | -0.05 | 2.34 | 4.99 | -1.04 | 0.03
6 | Cc1ccc(O)cc1Nc1ccnc2ccc(S(C)(=O)=O)cc12 | 2.62 | -1.95 | -1.35 | 14 | 58.8 | 9 | 34.2 | 2.61 | 6.26 | 0.62 | 3.79 | -0.84 | 2.51 | 9.67 | 39.6 | 10.9 | 50.7 | -3.87 | 1.39 | 1.12
7 | CCCN1CCCC(c2ccc(Nc3nc(Nc4cc(F)ccc4C(N)=O)c4cc[nH]c4n3)c(OC)c2)C1 (stereo not given) | 9.65 | 4.66 | 28.2 | 13.9 | 17.1 | 7.57 | 14.5 | 6.1 | 7.07 | 3.99 | 3.39 | -0.71 | 7.5 | 2.9 | 5.55 | 2.18 | 9.74 | -3.21 | -1.21 | -0.22
8 | CCOc1nccc2c1nc(-c1nonc1N)n2CC | 3.56 | 0.36 | 4.21 | -6.67 | 6.06 | 3.87 | 7.56 | 2.58 | 2.91 | 0.94 | 3.14 | 0.65 | 6.12 | 2.9 | 1.35 | 0.56 | 0.99 | 7.22 | 0.43 | 0.81
9 | NS(=O)(=O)c1ccc(Nc2cc(-c3cccc(O)c3)n[nH]2)cc1 | 3.73 | 0.13 | -0.83 | 4.9 | 9.21 | 7.39 | 9.77 | 2.03 | 7.23 | 3.84 | 3.15 | -3.05 | -2.8 | 4.26 | 7.56 | 2.48 | 4.98 | -1.18 | -1.14 | 1.67
10 | ON=C1CCc2cc(-c3nc(C4CCNCC4)[nH]c3-c3ccncc3)ccc21 | 0.97 | -1.32 | -2.19 | 25.4 | 73.7 | 7.03 | 33.1 | -0.29 | 0.95 | 1.31 | 1 | -1.62 | -5.28 | -1.04 | 0 | 0.31 | 3.08 | 2.07 | -0.63 | -1.16
11 | CN(c1ccc(NC(=O)Nc2ccc(OC(F)(F)F)cc2)cc1)c1ccnc(Nc2cccc(S(N)(=O)=O)c2)n1 | 3.33 | -1.09 | 16.6 | 4.8 | 13.6 | 4.81 | 16.7 | 2.86 | 6.6 | 2.28 | 11.2 | -0.74 | 1.1 | 2.98 | 5.04 | 1.08 | 3.29 | -1.47 | 3.37 | -0.13
12 | NC(=O)c1sc(-n2cnc3ccccc32)cc1OCc1ccccc1Br | 4.22 | -0.27 | -0.72 | 8.45 | 23.1 | 1.2 | 4.68 | 4.65 | 5.08 | 3.45 | 5.59 | -3.49 | -2.38 | 4.02 | 4.31 | 2.31 | 4.24 | 0.67 | -1.28 | 1.25
13 | N#Cc1c(NC(=O)c2ccccc2F)sc2c1CCCC2 | -1.26 | -1.34 | -0.38 | -1.85 | -1.18 | 0.63 | 2.26 | -1.92 | -2.71 | -1.2 | -0.74 | -1.54 | -0.64 | -2.15 | -1.29 | 1.85 | 2.06 | 0.79 | 2.03 | 0.86
